Experiment [1] in a line: BSK_BT_Bcell_Proliferation: Viability Assessment in the BioMAP Diversity Plus: BT Assay for B cell Proliferation (AID 2284227). Particulars: primary human B cells with PBMC. In short, it runs like this: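 Human B cells co-cultured with PBMC were dosed with test chemicals and relative cell number was quantified by SRB staining at 72 h. Cells were fixed in 10% TCA, stained with 0.1% SRB and read at 560 nm. Activity was fitted in the positive direction against DMSO.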

Read-out in experiment [2]: Interleukin 6 (IL6), IL6 (gene 3569)
Briefly: BSK_BT_xIL6: BioMAP Diversity Plus: BT Assay for Interleukin 6 (IL6) Biomarker Activity (AID 2284228). Particulars: primary human B cells with PBMC. The essentials:
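Chemical added to human B cell/PBMC co-culture → 24 h → supernatant IL-6 by Luminex xMAP → fit vs DMSO baseline, upward direction.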

Read-out in experiment [3]: Interleukin 17A (IL17A), IL17A (gene 3605)
Briefly: BSK_BT_xIL17A: BioMAP Diversity Plus: BT Assay for Interleukin 17A (IL17A) Biomarker Activity (AID 2284229). Particulars: primary human B cells with PBMC. In short, it runs like this:
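Chemicals were added to a human B cell and PBMC co-culture. After 24 h, secreted IL-17A was measured with Luminex xMAP. Curves were fitted in the positive direction, with DMSO wells as baseline.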

Read-out in experiment [4]: Tumor necrosis factor (Homo sapiens) (UniProt P01375)
Briefly: BSK_BT_xTNFa: BioMAP Diversity Plus: BT Assay for Tumor necrosis factor alpha (TNF-alpha) Biomarker Activity (AID 2284230). Particulars: primary human B cells with PBMC. The essentials: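 B cells with PBMC in co-culture, dosed and sampled at 24 h; secreted TNF-alpha measured by Luminex xMAP bead assay. Activity fitted in the gain direction against DMSO as negative control and baseline.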

Read-out in experiment [5]: Vascular cell adhesion molecule 1 (VCAM1), VCAM1 (gene 7412)
Briefly: BSK_MyoF_VCAM1: BioMAP Diversity Plus: MyoF Assay for Vascular cell adhesion molecule 1 (VCAM1) Biomarker Activity (AID 2284231). Particulars: primary human lung fibroblasts. In short, it runs like this: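 Steps: fibroblasts from human lung exposed to compound; biomarker quantified by ELISA at 24 h; values analysed for upward change over the DMSO baseline.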

Read-out in experiment [6]: Collagen I, COL1A1 (gene 1277)
Briefly: BSK_MyoF_CollagenI: BioMAP Diversity Plus: MyoF Assay for Collagen I Biomarker Activity (AID 2284238). Particulars: primary human lung fibroblasts. In short, it runs like this:
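Multiplexed primary human lung fibroblast system; Collagen I measured by ELISA at 24 h post-dose. Increases are referenced to DMSO.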

The nature of experiment [7]: CCTE_Mundy_HCI_Cortical_NOG_BPCount: CCTE's Neurite Outgrowth Assay in rat cortical cells for Branch Point Count, Mundy Lab (AID 2284237). In short, it runs like this: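 Measured 50.33 h after dosing, this morphology endpoint uses rat primary cortical cultures labelled for betaIII-tubulin. Branch points are quantified by high-content imaging, with DMSO as negative control and baseline.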

Experiment [8] can be described thus: UKN2_HCS_IMR90_cell_viability: Viability Assessment in the University of Konstanz (UKN) Leist Lab Neural Crest Cell Migration Assay in human induced IMR90 Pluripotent Stem Cells (UKN2) (AID 2284233).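 Also: viability of neural crest cells differentiated from IMR90 iPSC measured by calcein-AM fluorescence imaging.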 The essentials: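 Neural crest cells derived from IMR90 iPSC migrate into a stopper-free zone for 24 h in EGF/FGF medium, then are exposed to compound for 24 h. Viability assessed by calcein-AM and Hoechst staining with high-content imaging, fitted bidirectionally versus DMSO.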

Experiment [9] can be described thus: CCTE_Mundy_HCI_Cortical_NOG_NeuronCount: CCTE's Neurite Outgrowth Assay in rat cortical cells for Neuron Count, Mundy Lab (AID 2284236; active = hit-call score of the fitted dose curve at least 0.9, where 1 is the maximum;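 also: neurons counted by imaging betaIII-tubulin and Hoechst stained cortical cells; cells exposed to compound for about 48 hours before fixation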). The essentials: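 Read-out: neuron number by high-content imaging of betaIII-tubulin (Alexa Fluor-488) and Hoechst-labelled rat primary cortical cells.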
Experiment [10] is described as follows: TAMU_HCS_1.5hr_SingleDonor1434_Cytotoxicity: Cytotoxicity Assessment using High-content Screening (HCS) Fluorescent Imaging for the Texas A&M University (TAMU) 1.5-hr Human Induced Pluripotent Stem Cell (iPSC)-derived Cardiotoxicity Assay (AID 2284234; active = hit-call score of the fitted dose curve at least 0.9, where 1 is the maximum). The essentials:
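Human iPSC-derived cardiomyocytes dosed at 0.2, 1, 10, 100 uM final (0.5% DMSO) for 90 min at 37 C. Hoechst 33342-stained nuclei counted by 10x high-content imaging; POD is EC10, a 10% drop in total cell count versus DMSO.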

Structures are written as SMILES. Several values for one entry are separate records, joined by “and”; a condition that tells them apart may be missing. Equal entries are not always repeated. Results filed as inconclusive are left out. Activity calls are given as the source filed them. The calls were made as follows, unless noted: active = hit-call score of the fitted dose curve at least 0.9, where 1 is the maximum; inactive = score below 0.9. Peptide text beside a SMILES is read from it.

Chain of Tumor necrosis factor (Homo sapiens) (P01375 whole entry, looked up): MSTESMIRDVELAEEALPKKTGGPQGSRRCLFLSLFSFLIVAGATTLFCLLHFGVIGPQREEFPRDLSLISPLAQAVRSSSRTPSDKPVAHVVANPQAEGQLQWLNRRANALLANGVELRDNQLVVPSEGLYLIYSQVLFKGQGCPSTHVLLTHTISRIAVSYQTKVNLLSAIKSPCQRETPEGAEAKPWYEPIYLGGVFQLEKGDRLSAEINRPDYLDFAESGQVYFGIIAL

The term AC50 denotes the concentration at which the activity in the assay is half-maximal. With `O=C(Oc1ccccc1)c1ccccc1C(=O)Oc1ccccc1`, the figures for the AC50 in [1] and in experiment [5] were 26.2 µM (active) and 20 µM (active), respectively. The outcome in experiment [2], in experiment [3], in experiment [4] and in experiment [6] was inactive.
For `CC(C)[N+](C)(CCOC(=O)C1c2ccccc2Oc2ccccc21)C(C)C`, the outcome in [1], in experiment [2], in [3], in experiment [4], in experiment [5] and in experiment [6] was inactive.
As for `Oc1c(Cl)cc(Cl)c(Cl)c1Cl`, the result in experiment [1], in [2] and in [3] was inactive. Further, the values for the AC50 in experiment [5] and in experiment [6] were 11.6 µM (active) and 20 µM (active), respectively.
For the compound `CCCCCCCCC(CO)CCCCCC` (centres undefined), the result in experiment [1], in [3], in experiment [5] and in [6] was inactive. In experiment [2], the AC50 was 30.2 µM (active).
Take `Cc1noc(NS(=O)(=O)c2ccc(N)cc2)c1C`: the outcome in [7] was inactive.
As to `CCOC(=O)C1=NOC(c2ccccc2)(c2ccccc2)C1`, the outcome in experiment [1], in experiment [3], in experiment [5] and in experiment [6] was inactive. Also, in experiment [2], the AC50 was 6.05 µM (active).
Regarding `C=C(C)C(=O)OCCCCCCCCCCCC`, the outcome in experiment [1], in experiment [2], in experiment [3], in experiment [5] and in experiment [6] was inactive.
Turning to `c1ccc2c(c1)[nH]c1ccccc12`, the outcome in [1], in experiment [2], in experiment [3], in experiment [5] and in experiment [6] was inactive.
For the compound `C=CC(=O)NCOCCCC`, the result in [1], in [2], in experiment [3], in experiment [5] and in experiment [6] was inactive.
As to `C=CC(=O)NC(C)(C)C`, the result in experiment [1], in [2], in [3], in experiment [5] and in [6] was inactive.
Take `CC=C(C)C(C)=O`: the outcome in experiment [1], in [2], in experiment [3], in experiment [5] and in [6] was inactive.
As to `CC(C)CCCCCOC(=O)CS`, the result in experiment [1], in experiment [2], in experiment [3], in [5] and in experiment [6] was inactive.
Regarding `Cc1c(C(=O)c2c[nH]n(C)c2=O)ccc(S(C)(=O)=O)c1C1=NOCC1`, in [7], the outcome was inactive.
Take `O=C1CCCCCCCCCCC1`: the result in experiment [1], in experiment [2], in experiment [3], in [5] and in experiment [6] was inactive.
Consider `C[N+](C)(C)CCCNS(=O)(=O)C(F)(F)C(F)(F)C(F)(F)C(F)(F)C(F)(F)C(F)(F)C(F)(F)C(F)(F)F`, for which the result in experiment [1] and in experiment [2] was inactive. Further, the AC50 was 30 µM (active) in experiment [3]; 44.5 µM (active) and 57 µM (active) in [5]; 48.6 µM (active) and 48.1 µM (active) in experiment [6].
As to `c1ccc2sc(SSN3CCOCC3)nc2c1`, the AC50 in experiment [2] was 13.3 µM (active); in experiment [3], 20 µM (active); in [5], 30.4 µM (active); in experiment [6], 15.5 µM (active).
Turning to `CCC1(C)C(=O)N(Cl)C(=O)N1Cl` (centres undefined), the result in experiment [1], in experiment [2], in [3], in experiment [5] and in experiment [6] was inactive.
Take `CCCCCCCO`: the outcome in experiment [1], in experiment [2], in experiment [3], in [5] and in experiment [6] was inactive.
In the case of `CC(c1cc(C(C)(C)C)cc(C(C)(C)C)c1O)c1cc(C(C)(C)C)cc(C(C)(C)C)c1O`, the values for the AC50 in experiment [1], in [2] and in [3] were 28.1 µM (active), 32.3 µM (active) and 17.2 µM (active), respectively. Moreover, the outcome in [5] and in experiment [6] was inactive.
As for `CCCCNS(=O)(=O)c1ccccc1`, the compound was called inactive in experiment [8], in experiment [9] and in experiment [7].
For the compound `CCCCCC1=CCCC1=O`, the outcome in experiment [1], in experiment [2], in [3], in [5] and in experiment [6] was inactive.
With `Clc1cc(Cl)c(Cl)c(Cl)c1Cl`, the result in experiment [1], in experiment [2], in [3] and in [6] was inactive. In addition, the AC50 in experiment [5] was 20 µM (active).
`O=C(Cl)c1c(Cl)c(Cl)c(C(=O)Cl)c(Cl)c1Cl`: the outcome in experiment [1], in [2], in experiment [3], in experiment [5] and in experiment [6] was inactive.
As to `Oc1ccc(/C=C/c2cc(O)cc(O)c2)cc1`, the figures for the AC50 in [1], in experiment [2] and in experiment [3] were 24.5 µM (active), 35.4 µM (active) and 20 µM (active), respectively. Besides, the result in experiment [5] and in experiment [6] was inactive.
Regarding `CC1=CC=C(C(C)C)CC1`, the result in experiment [1], in experiment [2], in experiment [3], in experiment [5] and in experiment [6] was inactive.
Turning to `CCc1cccc(C)c1N(C(=O)CS(=O)(=O)O)C(C)COC` (centres undefined), the result in experiment [1], in [2], in experiment [3], in [5] and in [6] was inactive.
On to `COC(=O)[C@H](Cc1ccccc1)NC(=O)[C@@H](N)CC(=O)O` (H-Asp-Phe-OMe), for which the compound was classed as inactive in [10], in experiment [9] and in experiment [7].
Turning to `CC=C(C)C=CC=C(C)C`, the concentration at half-maximal activity (AC50) in experiment [1] was 26.9 µM (active); in [2], 14.1 µM (active). The result in [3], in experiment [5] and in [6] was inactive.
On to `CCCCCCOC(=O)CCCCC(=O)OCCCCCC`, for which the outcome in experiment [1], in experiment [2], in experiment [3], in experiment [5] and in experiment [6] was inactive.
